The test system of experiment [1] is Plasmodium falciparum Sir2 (PF13_0152, Sir2A). Description: Plasmodium falciparum Sir2A binding compounds – biochemical, small-molecule microarray, 635 nm fluorescence, primary screen (AID 1098).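 Also: score merges spot fluorescence intensity with its signal-to-noise ratio.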 The note with it: fluorescence 635 nm, higher = more signal.
Experiment [2] is described as follows: probe aDKK1 binding to arrayed compounds – biochemical, biotinylated probe, 635/667 nm fluorescence, primary screen (AID 1099).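 Also: score merges 667nm spot fluorescence with signal to noise across triplicate slides.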 The note with it: small-molecule microarray, higher = more signal.
Experiment [3] in a line: probe aCHRDL2 binding to arrayed compounds – biochemical, biotinylated probe, 635/667 nm fluorescence, primary screen (AID 1100). The note with it: small-molecule microarray, higher = more signal.
The nature of experiment [4]: change in splice reporter luminescence, either direction, cell-based, HEK293, spliceosome inhibition project, primary screen (AID 1101).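 Also: HEK293 cells carrying a splicing-competent luciferase reporter gene; test concentration not given here.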 The note with it: HEK293 splicing luciferase reporter, 24 h, higher = more signal, called active from +8 up or from −8 down. Background: A reporter such as luciferase makes a cellular process visible.
Experiment [5] concerns the target Fibroblast growth factor 10 (Homo sapiens) (UniProt O15520). Briefly: compounds binding fibroblast growth factor 10 – biochemical, small-molecule microarray, 635 nm fluorescence, primary screen (AID 1102). The note with it: FGF10 binding, fluorescence 635 nm, higher = more signal.
In experiment [6] the test system is glycogen synthase kinase-3 (GSK3A per assay name; protocol says GSK3B). Briefly: compounds binding glycogen synthase kinase-3 – biochemical, small-molecule microarray, 635 nm fluorescence, GSK3A, primary screen (AID 1103). Also: the record names both GSK3A and GSK3B. The note with it: fluorescence 635 nm, higher = more signal.
Experiment [7] deals with Epidermal growth factor receptor (Homo sapiens) (UniProt P00533). Description: compounds binding epidermal growth factor receptor – biochemical, small-molecule microarray, 635 nm fluorescence, primary screen (AID 1104).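 Also: score merges 667 nm emission intensity with spot signal to noise over triplicate slides.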 Conditions: EGFR binding, higher = more signal.
Experiment [8] concerns the target Follistatin-related protein 3 (Homo sapiens) (UniProt O95633). Description: compounds binding follistatin-related protein 3 – biochemical, small-molecule microarray, 635 nm fluorescence, primary screen (AID 1105).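 Also: score merges emission near 667 nm and signal to noise per printed spot across three slides.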 The note with it: FSTL3 binding, higher = more signal.
Experiment [9] addresses Dickkopf-related protein 1 (Homo sapiens) (UniProt O94907). Description: small molecules binding DKK1 protein – biochemical, small-molecule microarray, 635 nm fluorescence scan, primary screen (AID 1106).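 Also: score merges emission near 667 nm with signal to noise over three replicate slides.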 The note with it: higher = more signal.
Experiment [10] relates to Inhibin beta A chain (activin A). Description: small molecules binding activin A – biochemical, small-molecule microarray, 635 nm fluorescence scan, primary screen (AID 1107).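 Also: mouse activin A protein probed at 4.33 µg/mL on printed slides; score merges bound-protein fluorescence near 667 nm with spot signal-to-noise.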 Conditions: INHBA, higher = more signal.
Experiment [11] has as its system Human papillomavirus type 1a protein E7 (residues 44-93). Description: small molecules binding HPV E7 44-93 – biochemical, small-molecule microarray, residues 44-93, 635 nm fluorescence, primary screen (AID 1108).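 Also: E7 fragment applied at 1 µg/mL in TBST for 1 h at 4 C; score combines spot fluorescence with its signal to noise ratio.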 The note with it: fluorescence 635 nm, higher = more signal.
A short description of experiment [12]: hepatitis C replication reporter changes, two-sided – Huh7 cells, luciferase reporter, HCV replication inhibitor project, primary screen (AID 1109).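 Also: huh7 hepatoma cells harbouring a luciferase neomycin HCV replicon reporter; luciferase luminescence as measure of HCV replicon replication; test concentration not given here.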 Conditions: Huh7 HCV replicon luciferase reporter, 48 h; higher = more signal.
In experiment [13] the target is Left-right determination factor 2 (Homo sapiens) (UniProt O00292). Description: small molecules binding LEFTY2 protein – biochemical, small-molecule microarray, 635 nm fluorescence scan, primary screen (AID 1110). Conditions: higher = more signal.
The target in experiment [14] is Calmodulin-1 (Homo sapiens) (UniProt P0DP23). Briefly: small molecules binding calmodulin-1 with EGTA – biochemical, small-molecule microarray, Cy5-labelled CALM1, profiling panel (AID 1111).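 Also: labelled calmodulin applied in Tris saline Tween buffer holding calcium plus EGTA and DTT.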 The note with it: Cy5-CALM1 binding fluorescence, higher = more signal.
The target is the same in experiment [15]. Briefly: small molecules binding Ca-loaded calmodulin-1 – biochemical, small-molecule microarray, Cy5-labelled CALM1, plus calcium, artefact control for SMM control-protein annotation, profiling panel (AID 1112).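 Also: score merges spot fluorescence with signal to noise from triplicate slides.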 Conditions: Cy5-CALM1 binding fluorescence, higher = more signal.
A short description of experiment [16]: probe aWnt5a binding to arrayed compounds – biochemical, biotinylated probe, 635/667 nm fluorescence, primary screen (AID 1113).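 Also: score merges 667 nm fluorescence intensity with signal-to-noise per printed feature.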 Conditions: small-molecule microarray, higher = more signal.
A short description of experiment [17]: probe aShh binding to arrayed compounds – biochemical, biotinylated probe, 635/667 nm fluorescence, primary screen (AID 1114).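 Also: probe is biotin-labelled aShh protein from a stem cell growth factor screen; measures binding of labelled protein to compounds printed on the slide; score merges feature fluorescence at 667 nm with signal-to-noise.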 Conditions: small-molecule microarray, higher = more signal.
A short description of experiment [18]: probe aNog binding to arrayed compounds – biochemical, biotinylated probe, 635/667 nm fluorescence, primary screen (AID 1115).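 Also: probe is biotinylated aNog protein used at 0.15 µg/mL for 1 h at 4 C; z-score combines 667 nm fluorescence of each spot with its signal to noise.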 The note with it: small-molecule microarray, higher = more signal.
For experiment [19], the target named is Torsin-1A-interacting protein 1 (Homo sapiens) (UniProt Q5JTV8). Description: compound microarray binding of lysate hLAP1 – cell lysate, small-molecule microarray, COS7 lysate, 635/667 nm fluorescence, primary screen (AID 1116). Conditions: 635 nm fluorescence, higher = more signal.
Experiment [20] deals with Alpha-bungarotoxin (Bungarus multicinctus) (UniProt P60615). Description: compounds binding labelled alpha-BTX control protein – biochemical, small-molecule microarray, Alexa647 label, 635/667 nm fluorescence, artefact control for SMM control protein annotation, profiling panel (AID 1117). Conditions: alpha-BTX-A647 binding fluorescence, higher = more signal.

The source made the active and inactive calls.

Sequence of Dickkopf-related protein 1 (Homo sapiens) (O94907 whole entry, looked up): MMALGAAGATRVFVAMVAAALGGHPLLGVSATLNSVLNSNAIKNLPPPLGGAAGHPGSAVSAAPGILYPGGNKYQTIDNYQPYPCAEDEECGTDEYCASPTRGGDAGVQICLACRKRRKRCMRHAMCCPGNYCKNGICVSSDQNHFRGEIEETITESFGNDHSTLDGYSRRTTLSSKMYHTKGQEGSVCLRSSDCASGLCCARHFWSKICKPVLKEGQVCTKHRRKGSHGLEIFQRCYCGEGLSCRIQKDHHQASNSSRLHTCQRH
Sequence of Torsin-1A-interacting protein 1 (Homo sapiens) (Q5JTV8 whole entry, looked up): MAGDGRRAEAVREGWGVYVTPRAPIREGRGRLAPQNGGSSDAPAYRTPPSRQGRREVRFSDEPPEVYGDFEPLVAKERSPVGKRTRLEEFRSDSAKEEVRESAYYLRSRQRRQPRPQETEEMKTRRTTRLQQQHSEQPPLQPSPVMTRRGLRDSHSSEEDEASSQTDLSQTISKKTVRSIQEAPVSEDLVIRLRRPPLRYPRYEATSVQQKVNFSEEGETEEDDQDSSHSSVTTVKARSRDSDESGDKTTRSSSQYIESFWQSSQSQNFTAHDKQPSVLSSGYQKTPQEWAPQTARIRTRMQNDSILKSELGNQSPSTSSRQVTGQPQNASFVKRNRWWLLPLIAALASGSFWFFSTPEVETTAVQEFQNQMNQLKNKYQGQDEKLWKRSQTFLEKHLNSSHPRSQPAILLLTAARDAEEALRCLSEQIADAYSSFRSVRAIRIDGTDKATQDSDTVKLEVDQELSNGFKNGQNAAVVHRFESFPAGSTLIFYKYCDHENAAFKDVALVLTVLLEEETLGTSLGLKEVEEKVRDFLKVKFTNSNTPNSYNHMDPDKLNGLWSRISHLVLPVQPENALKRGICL
Sequence of Follistatin-related protein 3 (Homo sapiens) (O95633 whole entry, looked up): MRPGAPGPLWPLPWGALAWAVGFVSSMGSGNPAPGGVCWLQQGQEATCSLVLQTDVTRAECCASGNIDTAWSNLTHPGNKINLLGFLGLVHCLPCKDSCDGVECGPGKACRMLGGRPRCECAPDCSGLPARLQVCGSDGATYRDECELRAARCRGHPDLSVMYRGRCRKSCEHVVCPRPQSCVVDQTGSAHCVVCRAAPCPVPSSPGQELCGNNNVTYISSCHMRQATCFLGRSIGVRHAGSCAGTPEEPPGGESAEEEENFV
Sequence of Left-right determination factor 2 (Homo sapiens) (O00292 whole entry, looked up): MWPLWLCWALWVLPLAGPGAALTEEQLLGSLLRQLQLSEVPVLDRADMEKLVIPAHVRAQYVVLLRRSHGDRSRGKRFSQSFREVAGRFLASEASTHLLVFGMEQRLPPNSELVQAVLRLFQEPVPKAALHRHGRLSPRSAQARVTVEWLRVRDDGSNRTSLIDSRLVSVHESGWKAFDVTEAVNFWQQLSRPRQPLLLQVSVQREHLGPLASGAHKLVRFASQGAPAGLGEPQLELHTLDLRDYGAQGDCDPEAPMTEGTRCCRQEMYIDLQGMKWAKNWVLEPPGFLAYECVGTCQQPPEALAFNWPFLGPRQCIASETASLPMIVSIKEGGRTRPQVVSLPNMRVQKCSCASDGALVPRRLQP
Sequence of Fibroblast growth factor 10 (Homo sapiens) (O15520 whole entry, looked up): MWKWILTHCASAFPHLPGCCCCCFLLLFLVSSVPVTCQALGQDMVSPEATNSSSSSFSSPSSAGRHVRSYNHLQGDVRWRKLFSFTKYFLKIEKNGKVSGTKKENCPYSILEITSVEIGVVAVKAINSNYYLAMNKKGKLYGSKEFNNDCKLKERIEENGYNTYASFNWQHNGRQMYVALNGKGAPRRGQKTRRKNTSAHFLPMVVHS
Sequence of Epidermal growth factor receptor (Homo sapiens) (P00533 whole entry, looked up): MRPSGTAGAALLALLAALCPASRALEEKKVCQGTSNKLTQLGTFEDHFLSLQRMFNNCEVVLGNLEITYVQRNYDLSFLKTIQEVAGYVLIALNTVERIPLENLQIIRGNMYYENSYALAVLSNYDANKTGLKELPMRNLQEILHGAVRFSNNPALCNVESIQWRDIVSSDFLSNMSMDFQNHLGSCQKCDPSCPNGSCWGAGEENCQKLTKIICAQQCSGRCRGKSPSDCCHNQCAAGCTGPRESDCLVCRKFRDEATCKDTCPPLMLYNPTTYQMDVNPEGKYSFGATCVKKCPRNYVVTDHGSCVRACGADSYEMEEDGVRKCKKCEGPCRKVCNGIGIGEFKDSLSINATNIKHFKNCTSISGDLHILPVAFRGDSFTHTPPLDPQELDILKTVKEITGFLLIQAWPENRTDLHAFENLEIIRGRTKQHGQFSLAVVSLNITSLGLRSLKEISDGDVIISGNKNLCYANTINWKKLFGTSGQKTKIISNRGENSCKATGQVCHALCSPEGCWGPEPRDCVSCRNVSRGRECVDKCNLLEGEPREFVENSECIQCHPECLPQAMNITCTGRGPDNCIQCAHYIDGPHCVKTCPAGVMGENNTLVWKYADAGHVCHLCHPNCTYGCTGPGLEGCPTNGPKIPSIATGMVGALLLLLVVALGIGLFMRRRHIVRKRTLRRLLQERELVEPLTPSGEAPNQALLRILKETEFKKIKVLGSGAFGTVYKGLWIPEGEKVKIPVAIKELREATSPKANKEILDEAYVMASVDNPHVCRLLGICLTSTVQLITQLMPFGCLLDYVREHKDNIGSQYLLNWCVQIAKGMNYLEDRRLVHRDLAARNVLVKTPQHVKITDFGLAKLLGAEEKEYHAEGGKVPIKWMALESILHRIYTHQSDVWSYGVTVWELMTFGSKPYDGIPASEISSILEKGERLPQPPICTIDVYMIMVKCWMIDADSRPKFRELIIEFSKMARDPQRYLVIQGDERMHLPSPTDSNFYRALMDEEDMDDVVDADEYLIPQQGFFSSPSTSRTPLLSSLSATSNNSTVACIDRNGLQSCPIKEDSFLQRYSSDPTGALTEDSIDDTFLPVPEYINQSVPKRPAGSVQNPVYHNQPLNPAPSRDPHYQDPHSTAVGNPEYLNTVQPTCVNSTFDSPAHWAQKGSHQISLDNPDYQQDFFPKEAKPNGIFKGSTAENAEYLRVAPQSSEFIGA
Sequence of Alpha-bungarotoxin (Bungarus multicinctus) (P60615 whole entry, looked up): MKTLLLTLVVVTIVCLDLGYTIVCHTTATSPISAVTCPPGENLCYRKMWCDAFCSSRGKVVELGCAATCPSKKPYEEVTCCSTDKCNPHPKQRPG

For the compound `COCCCNC(=O)[C@@]1(Sc2ccc(C)cc2)CC(=O)N(Cc2ccccc2C(F)(F)F)[C@@H]1c1ccc(CO)cc1I`, the composite z-score was 0.284 in experiment [1]; 0.583 in experiment [2]; 1.07 in experiment [3]; -1.02 in experiment [5]; -0.981 in [6]; -1.44 in experiment [7]. Moreover, the composite z-score in experiment [8] was -1.73; in experiment [9], -0.831; in [10], 1.02; in [11], -0.779; in experiment [13], -1.47; in experiment [14] it was -0.376. Also, the composite z-score is 1.04 in experiment [15]; -0.139 in experiment [16]; -0.0769 in [17]; 0.595 in experiment [18]; -0.181 in [19]; -1.2 in experiment [20]. The figures for the z-score in experiment [4] and in experiment [12] were -0.411 (inactive) and -0.817, respectively.
As to `C=CCN1Cc2ccccc2[C@H]2OC(c3ccc(OCCCO)cc3)=N[C@@]2(CCS(=O)(=O)c2ccccc2)C1=O`, the composite z-score is 1.45 in [1]; 1.07 in [2]; 1.35 in experiment [3]; 0.728 in [5]; 1.26 in experiment [6]; 0.714 in experiment [7]. For the same compound, the composite z-score in experiment [8] was found to be 1.38; in [9], 0.933; in [10] it was 0.852; in experiment [11] it was 1.26; in experiment [13] it was 0.62; in [14] it was 1.64. Besides, the composite z-score is 0.472 in experiment [15]; 0.0704 in experiment [16]; -0.0056 in experiment [17]; -0.0831 in experiment [18]; 1.49 in experiment [19]; 1.21 in experiment [20]. In addition, the figures for the z-score in experiment [4] and in experiment [12] were 0.767 (inactive) and -1.56, respectively.
For the compound `CCCCC(O)C1C=CC2C(=O)N(c3ccccc3)C(=O)C2N1Nc1ccc(C#N)cc1` (stereo not given), the composite z-score is 1.11 in [1]; 1.12 in experiment [2]; 0.906 in [3]; 0.398 in experiment [5]; 0.383 in experiment [6]; 0.0738 in [7]. Also, the composite z-score was -0.0673 in experiment [8]; -0.579 in experiment [9]; 0.513 in experiment [10]; 1.02 in experiment [11]; 0.123 in [13]; 1.06 in [14]. Moreover, the composite z-score is 0.929 in experiment [15]; -0.0125 in experiment [16]; 0.337 in experiment [17]; 1.19 in experiment [18]; 0.385 in experiment [19]; 1.01 in experiment [20]. In addition, the z-score in experiment [4] is 0.12 (inactive); in [12] it was -0.115.
Regarding `C#CCN1[C@@H](Cc2ccccc2)C(=O)O[C@H](Cc2ccccc2)[C@@H]1/C=C/C1CC1`, the composite z-score in experiment [1] was 0.345; in [2] it was -0.251; in [3], -0.505; in [5] it was 0.209; in experiment [6], 0.524; in experiment [7] it was -0.333. Also, the composite z-score in [8] is 0.22; in [9], 0.156; in experiment [10] it was 0.781; in [11] it was 0.805; in [13] it was 0.137; in [14], -0.63. Moreover, the composite z-score is -0.717 in experiment [15]; -0.118 in [16]; -0.0337 in experiment [17]; -0.196 in experiment [18]; 0.436 in [19]; 0.456 in experiment [20]. Further, the z-score in experiment [4] was -0.29 (inactive); in experiment [12], -2.28.
Consider `C=CCOC(=O)[C@H]1[C@@H]2C(=O)O[C@@H](c3ccccc3)[C@@H](c3ccccc3)N2[C@@H](c2ccc(OCCOC(=O)[C@H]3C[C@H]4C(=O)N[C@@H](CC(C)C)C(=O)N4[C@H]3c3ccc(O)cc3)cc2)[C@]12C(=O)Nc1ccccc12`, for which the composite z-score turned out to be 1.58 in [1]; 0.0955 in experiment [2]; 0.202 in experiment [3]; 1.47 in experiment [5]; 1.34 in experiment [6]; 1.41 in experiment [7]. Also, the composite z-score in experiment [8] was 1.4; in experiment [9], 1.54; in experiment [10], 0.509; in experiment [11] it was 1.42; in [13], 1.44; in experiment [14], 0.538. Also, the composite z-score is -0.273 in experiment [15]; 0.0919 in experiment [16]; -0.066 in experiment [17]; -0.582 in [18]; 1.78 in [19]; 1.52 in experiment [20]. Further, the z-score was 0.119 (inactive) in experiment [4] and -1.75 in [12].
Turning to `CCCCC(=C=CC[C@H](O)c1ccc(CO)o1)CCO`, the composite z-score in [1] is 1.17; in experiment [2], -0.0027; in [3] it was -0.485; in experiment [5], 0.738; in [6], 0.514; in [7], -0.0244. Further, the composite z-score in [8] was 0.484; in experiment [9], -0.0878; in experiment [10], 0.839; in experiment [11], 0.906; in experiment [13], 0.346; in experiment [14], 0.155. Further, the composite z-score was -0.363 in experiment [15]; -0.124 in experiment [16]; 0.137 in [17]; 0.2 in experiment [18]; 0.906 in experiment [19]; 0.221 in [20]. Also, the figures for the z-score in [4] and in [12] were 0.263 (inactive) and -0.401, respectively.
